According to PubChem BioAssay (EPA / NIEHS):
Values joined by “and” are separate entries in the source; they are usually repeats but may differ in a detail not shown here. Equal values may be shown once. Records with an inconclusive call do not appear. Active and inactive are the calls of the source. Rule for the calls, unless noted: active = hit-call score of the fitted dose curve at least 0.9, where 1 is the maximum; inactive = score below 0.9.

Target: Ratio of Nucleoli Translocation and Cytoplasm, AR (gene 367) (UniProt P10275)
Sequence (P10275 whole entry, looked up): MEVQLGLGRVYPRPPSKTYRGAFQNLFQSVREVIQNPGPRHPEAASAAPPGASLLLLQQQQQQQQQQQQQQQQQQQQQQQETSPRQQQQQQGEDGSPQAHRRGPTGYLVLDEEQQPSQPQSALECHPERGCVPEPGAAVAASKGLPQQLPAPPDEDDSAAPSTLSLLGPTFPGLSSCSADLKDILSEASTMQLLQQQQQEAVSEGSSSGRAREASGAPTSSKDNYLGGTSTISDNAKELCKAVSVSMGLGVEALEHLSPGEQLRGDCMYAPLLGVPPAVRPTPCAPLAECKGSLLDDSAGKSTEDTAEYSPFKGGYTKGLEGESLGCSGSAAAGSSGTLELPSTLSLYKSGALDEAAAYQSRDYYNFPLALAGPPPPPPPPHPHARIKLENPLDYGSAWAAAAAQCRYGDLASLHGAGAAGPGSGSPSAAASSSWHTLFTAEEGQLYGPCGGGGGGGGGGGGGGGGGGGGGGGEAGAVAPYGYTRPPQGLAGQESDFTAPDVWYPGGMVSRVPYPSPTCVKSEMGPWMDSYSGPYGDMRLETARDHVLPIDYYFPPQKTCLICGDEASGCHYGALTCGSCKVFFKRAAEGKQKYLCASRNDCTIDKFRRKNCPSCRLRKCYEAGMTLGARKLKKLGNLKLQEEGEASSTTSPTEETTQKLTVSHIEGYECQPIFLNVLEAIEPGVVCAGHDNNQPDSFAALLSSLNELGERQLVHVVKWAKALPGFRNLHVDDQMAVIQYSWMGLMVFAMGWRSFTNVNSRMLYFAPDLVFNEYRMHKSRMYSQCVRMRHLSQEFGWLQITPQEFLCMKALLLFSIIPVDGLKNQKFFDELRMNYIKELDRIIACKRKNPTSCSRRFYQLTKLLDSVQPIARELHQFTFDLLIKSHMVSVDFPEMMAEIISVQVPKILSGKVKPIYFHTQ
Test: UPITT_HCI_U2OS_AR_TIF2_Nucleoli_Cytoplasm_Ratio_Agonist: University of Pittsburgh U2OS Androgen Receptor-Transcriptional Intermediary Factor 2 (AR-TIF2) Agonism High Content Imaging Assay for Ratio of Nucleoli Translocation and Cytoplasm (AID 2284000; active = hit-call score of the fitted dose curve at least 0.9, where 1 is the maximum;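 note: hits raise the red nucleolar to cytoplasm ratio above vehicle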)
Conditions: not given
Summary of the method: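 Compounds tested at 20 uM final in primary screen (0.2% DMSO) and 0.195-50 uM final in dose-response (0.5% DMSO). Imaging of human U2OS cells bearing RFP-AR and GFP-TIF2; endpoint is nucleoli/cytoplasm red signal ratio, positive direction relative to DMSO.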

Compound | AC50 | outcome
N#CSCSc1nc2ccccc2s1 | 12.8 µM (active) | –
CC1(C)C(C=C(Cl)Cl)C1C(=O)OCc1cccc(Oc2ccccc2)c1 (configuration not stated) | – | inactive
C[C@]12CC[C@@H]3c4ccc(O)cc4C[C@@H](CCCCCCCCCS(=O)CCCC(F)(F)C(F)(F)F)[C@H]3[C@@H]1CC[C@@H]2O (some centres not stated) | – | inactive
CCSC(=O)N(CC(C)C)CC(C)C | – | inactive
O=C(c1ccc(O)cc1O)c1ccc(O)cc1O | – | inactive
O=C(O)C1(C(=O)Nc2ccc(Cl)cc2Cl)CC1 | – | inactive
c1ccc2[nH]c(-c3cscn3)nc2c1 | – | inactive
CSC(=O)c1cccc2nnsc12 | – | inactive
O=C(c1ccccc1)C1CCCCC1 | – | inactive
CC(C)(c1ccc(O)cc1)c1ccc(O)cc1 | 86.7 µM (active) | –
CCCOC(=O)c1ccc(C(=O)OCCC)nc1 | – | inactive
CCCCOCCOCCOCc1cc2c(cc1CCC)OCO2 | – | inactive
CCCN(CCC)C(=O)SCC | – | inactive
CCOC(=O)COc1cc(-n2ncc(C(F)(F)F)c(C)c2=O)c(F)cc1Cl | – | inactive
COC(=O)CSc1cc(N=c2sc(=O)n3n2CCCC3)c(F)cc1Cl | – | inactive

Tested on: not listed separately
Test: CCTE_Simmons_MITO_basal_resp_rate: CCTE's HepG2 Seahorse XF Respirometric Screening Assay at Basal Respiratory State, Simmons Lab (AID 2284001)
Conditions: actives raise or lower the signal
Summary of the method: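 Basal-phase OCR in HepG2 cells, read at 6-min intervals across a 72-min run, with test compound injected at 125 nM–100 uM final (7 points). Fitted both directions against DMSO; three biological replicates per concentration.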

Compound | AC50 | outcome
N#CSCSc1nc2ccccc2s1 | 15.1 µM (active) | –
CC(C)CCCCCCc1ccc(O)cc1 | 50 µM (active) | –
CCCCOC(=O)C(C)Oc1ccc(Oc2ccc(C(F)(F)F)cn2)cc1 (configuration not stated) | – | inactive
O=C(c1ccc(O)cc1O)c1ccc(O)cc1O | 34.6 µM (active) | –
O=C(O)C1(C(=O)Nc2ccc(Cl)cc2Cl)CC1 | – | inactive
CC(=O)[C@H]1CC[C@H]2[C@@H]3CCC4=CC(=O)CC[C@]4(C)[C@H]3CC[C@]12C | 10.1 µM (active) | –
CC(C)(c1ccc(O)cc1)c1ccc(O)cc1 | 18.9 µM (active) and 24.7 µM (active) | –
CCOC(=O)NCCOc1ccc(Oc2ccccc2)cc1 | 21.5 µM (active) | –
C=CCOC(Cn1ccnc1)c1ccc(Cl)cc1Cl (configuration not stated) | 24.3 µM (active) | –
O=C(Nc1ccc([N+](=O)[O-])cc1Cl)c1cc(Cl)ccc1O | 1.57 µM (active) | –
N[C@@H](Cc1cc(I)c(Oc2ccc(O)c(I)c2)c(I)c1)C(=O)O | 6.61 µM (active) | –
CCCCC(CC)COC(=O)c1ccccc1C(=O)O (configuration not stated) | 3.97 µM (active) | –
CCCCC(CC)CN1C(=O)C2C3C=CC(C3)C2C1=O (configuration not stated) | 25.3 µM (active) | –
CCCCOC(=O)[C@@H](C)Oc1ccc(Oc2ccc(C(F)(F)F)cn2)cc1 | – | inactive
Cc1nn(C)c(Oc2ccccc2)c1C=NOCc1ccc(C(=O)OC(C)(C)C)cc1 | 1.15 µM (active) and 1.55 µM (active) | –
Oc1ccc(C(c2ccc(O)cc2)C(Cl)(Cl)Cl)cc1 | 18.8 µM (active) | –
C[C@]12C[C@H](O)[C@H]3[C@@H](CCC4=CC(=O)CC[C@@]43C)[C@@H]1CC[C@@H]2C(=O)CO | 42 µM (active) | –
